Bioassay records (PubChem BioAssay)
PfHsp40 rescue: restores yeast growth despite PfHsp40 toxicity; 340,000 compounds, 0.68% hits; S. cerevisiae expressing PfHsp40, growth rescue, ATP luminescence; growth rescue, % at 12.5 µM; in the data active = growth rescue above about 28%, passing the limit was not always enough; inconclusive = no clear call, values can overlap the other calls;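 also: yeast W303a lacking pdr1 and pdr3 grown in galactose medium; growth measured after three days at 30 °C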
3CLpro inhibitor: SARS-CoV 3CLpro protease inhibition; P0C6X7; recombinant SARS-CoV 3CLpro, quenched FRET peptide cleavage; inhibition, % at 6 µM; 290,000 compounds, 0.14% hits; AID 1706; in the data active = inhibition above about 12%
MazF activator: increases E. coli MazEF RNase cleavage of RNA. FAM/BHQ RNA-DNA oligo cleavage fluorescence, 5 h. AID 504720. P0AE70. 350,000 compounds, 0.32% hits. activation, % at 20 µM; in the data active = activation above about 50%
Target sequence (P0AE70 whole entry, looked up): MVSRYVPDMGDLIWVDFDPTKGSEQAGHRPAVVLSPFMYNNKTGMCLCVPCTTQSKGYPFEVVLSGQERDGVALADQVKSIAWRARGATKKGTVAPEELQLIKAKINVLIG
Yp Topo-I inh: inhibitors of Yersinia pestis topoisomerase I | Y. pestis Topo-I cleavage product accumulation, plate reader | AID 504884 | 360,000 compounds, 0.064% hits | activity, % at 10 µM; in the data active = activity above about 50%, passing the limit was not always enough; inconclusive = no clear call, values can overlap the other calls
Mtb BioA inh: blocks M. tuberculosis BioA enzyme activity; purified M. tuberculosis BioA enzyme, plate reader; inhibition, % at 9.99 µM; 360,000 compounds, 0.096% hits; in the data active = inhibition above about 40%; inconclusive = no clear call, values can overlap the other calls
BJeLR viability: kills HRASV12-expressing BJeLR cells | BJeLR (HRASV12) viability, CellTiter-Glo ATP luminescence, 48 h | inhibition, % (concentration not given with the values) | 300,000 compounds, 0.17% hits | AID 1554; in the data active = inhibition above about 50%; inconclusive = no clear call, values can overlap the other calls
Numbers without * were called inactive. Compounds with a hit are over-represented: about 1.1% of the library has one in this group of screens.

Screening Cn1cc(C(=O)c2cccc(Cl)c2)cc1/C=N\O returned PfHsp40 rescue 30*, 3CLpro inhibitor 0, MazF activator 6, Yp Topo-I inh -11 and BJeLR viability 5.
For Nc1c(Cl)cc(-c2[nH]c3cc(C(=O)NCCO)ccc3c(=O)c2O)cc1Cl the results were PfHsp40 rescue 43*, 3CLpro inhibitor -4, MazF activator -31, Yp Topo-I inh -16, Mtb BioA inh 1 and BJeLR viability 9.
Cc1ccc(NC(=O)Cn2nnc(C(=O)NCc3ccc4c(c3)OCO4)c2N)cc1 was read as PfHsp40 rescue 0, 3CLpro inhibitor 5, MazF activator -70, Yp Topo-I inh -3, Mtb BioA inh -1 and BJeLR viability 12.
`CCCNC(=O)c1ccc2c(=O)c(O)c(-c3ccc(F)cc3)[nH]c2c1` gave PfHsp40 rescue 199*, MazF activator 2, Yp Topo-I inh -3, Mtb BioA inh -1 and BJeLR viability -13.
Screening COC(=O)c1cc2c(-c3ccccc3)c(C)c3ccccn3c-2c1C(=O)OC returned PfHsp40 rescue 0, 3CLpro inhibitor 1, MazF activator 50*, Yp Topo-I inh 41, Mtb BioA inh 0 and BJeLR viability 7.
`Cc1nn(Cc2ccc(F)cc2)c(Cl)c1/C=N/NC(=O)c1cccnc1` gave PfHsp40 rescue 1, 3CLpro inhibitor 0, MazF activator 7, Yp Topo-I inh -3, Mtb BioA inh 98* and BJeLR viability -8.
C[C@@H]1CN([C@H](C)CO)C(=O)c2cccc(NS(=O)(=O)c3cccs3)c2O[C@@H]1CN(C)S(=O)(=O)c1ccc(F)cc1 was read as Mtb BioA inh -1.
CCCCCCCCCCOC(=O)Cn1c(COc2ccccc2C)[n+](C)c2ccccc21 was read as PfHsp40 rescue 9, 3CLpro inhibitor 4, MazF activator -86, Yp Topo-I inh 2, Mtb BioA inh 19 and BJeLR viability 2.
Screening O=C(CSc1nnc(-c2ccccc2)n1Cc1ccccc1)NNC(=O)c1ccccc1O returned PfHsp40 rescue 166*, 3CLpro inhibitor 6, MazF activator -3, Yp Topo-I inh -5, Mtb BioA inh 0 and BJeLR viability -3.
Screening COc1cccc(N2CCN(C(=O)c3ccc(CS(=O)c4ccc(C)cc4)o3)CC2)c1 (stereo not drawn) returned PfHsp40 rescue 2, 3CLpro inhibitor -5, MazF activator 5, Yp Topo-I inh 13, Mtb BioA inh -4 and BJeLR viability 52*.
Cc1cccc(NC(=S)NC2CCCC2)n1 was read as PfHsp40 rescue 113*, 3CLpro inhibitor 2, MazF activator -5, Yp Topo-I inh -2 and BJeLR viability 3.
For COc1ccc(-c2oc(NC(=O)CSc3nncn3C)c(C#N)c2-c2ccc(OC)cc2)cc1 the results were PfHsp40 rescue 44*, 3CLpro inhibitor 2, MazF activator -17, Yp Topo-I inh 38, Mtb BioA inh 0 and BJeLR viability -1.
Screening CCOc1ccc(NC(=S)NCCCn2ccnc2)cc1 returned PfHsp40 rescue 0, 3CLpro inhibitor 2, MazF activator 9, Yp Topo-I inh -5 and BJeLR viability 4.
Screening C[C@@H]1CN([C@@H](C)CO)C(=O)Cc2cc(NC(=O)Cc3cn(C)c4ccccc34)ccc2O[C@H]1CN(C)S(=O)(=O)c1cccs1 returned Mtb BioA inh -1.
`COCCNC(=O)C[C@H]1CC[C@H]2[C@@H](COc3ccc(NC(=O)Nc4ccccc4)cc3C(=O)N2C)O1` gave Mtb BioA inh 3.
For O=C(Cn1c(=O)[nH]c2ccsc2c1=O)NC1CCCCC1 the results were PfHsp40 rescue 0, 3CLpro inhibitor -2, MazF activator 8, Yp Topo-I inh -1 and BJeLR viability -3.
`C[C@@H]1CN([C@@H](C)CO)C(=O)c2cc(-c3ccc(F)cc3)cnc2O[C@@H]1CN(C)CC1CC1` gave Mtb BioA inh 1.
Screening COC(=O)C[C@H]1CC[C@@H]2[C@H](COC[C@H](O)CN2C(=O)Nc2cccc(F)c2)O1 returned Mtb BioA inh 7.
`Cc1noc(C)c1NC(=O)N(C)C[C@@H]1Oc2c(NC(=O)Nc3ccc(C(F)(F)F)cc3)cccc2C(=O)N([C@H](C)CO)C[C@H]1C` gave Mtb BioA inh 1.
`COc1ccc(S(=O)(=O)N[C@H]2C=C[C@H](CC(=O)NCc3ccccc3F)O[C@H]2CO)cc1` gave Mtb BioA inh -3.
For CCCC#Cc1cnc2c(c1)C(=O)N([C@H](C)CO)C[C@@H](C)[C@H](CN(C)C(=O)CN1CCOCC1)O2 the results were Mtb BioA inh 0.
Screening CCC(=O)N(C)C[C@@H]1Oc2cc(-c3ccccc3)ccc2S(=O)(=O)N([C@@H](C)CO)C[C@@H]1C returned Mtb BioA inh 4.
Cc1nc(-c2cccnc2)sc1C(=O)Nc1ccc(C(F)(F)F)cc1 was read as PfHsp40 rescue 1, 3CLpro inhibitor 4, MazF activator 3, Yp Topo-I inh -8, Mtb BioA inh 13 and BJeLR viability -2.
For CC(C)c1nc2sc3c(=O)[nH]cnc3c2c2c1CCCC2 the results were PfHsp40 rescue -1, 3CLpro inhibitor 2, MazF activator 68*, Yp Topo-I inh 2 and BJeLR viability 8.
Screening COc1ccc2c(C)nc(Nc3nc(-c4ccccc4)cc(=O)[nH]3)nc2c1 returned PfHsp40 rescue 0, 3CLpro inhibitor 0, MazF activator -69, Yp Topo-I inh 6, Mtb BioA inh -3 and BJeLR viability 58*.
For CCNC(=O)[C@H]1[C@H](CO)[C@H]2Cn3c(ccc(-c4ccccc4)c3=O)[C@@H]1N2C(=O)c1ccccn1 the results were Mtb BioA inh 0.
OC(Cn1cncn1)(Cn1cncn1)c1ccc(F)cc1F was read as PfHsp40 rescue 179*, MazF activator -6, Yp Topo-I inh 5, Mtb BioA inh -1 and BJeLR viability -3.
O=C(NCCCNc1ccc(C(F)(F)F)cc1[N+](=O)[O-])c1cc(F)c(F)cc1Cl was read as PfHsp40 rescue 0, 3CLpro inhibitor -2, MazF activator 1, Yp Topo-I inh 5, Mtb BioA inh 1 and BJeLR viability -7.
For C[C@H](CO)N1C[C@H](C)[C@@H](CN(C)Cc2ccc(Oc3ccccc3)cc2)Oc2ccc(NC(=O)CCN3CCOCC3)cc2CC1=O the results were Mtb BioA inh 6.
COc1cccc(OCc2nnc(SCc3cc(=O)[nH]c4ccccc34)o2)c1 was read as PfHsp40 rescue -1, 3CLpro inhibitor 3, MazF activator 3, Yp Topo-I inh 47 and BJeLR viability -6.
C[C@@H]1CCCCO[C@H](CN(C)Cc2ccc(C(F)(F)F)cc2)[C@H](C)CN([C@H](C)CO)C(=O)c2cc(NC(=O)C3CCCCC3)ccc2O1 was read as Mtb BioA inh -3.
COCC(=O)Nc1ccc2c(c1)OC[C@H](C)N(C(=O)C1CCCC1)C[C@H](C)[C@H](OC)CN(C)C2=O was read as Mtb BioA inh -1.
